Assay results reported in PubChem BioAssay (EPA / NIEHS).
Several values for one entry are separate records, joined by “and”; a condition that tells them apart may be missing. Identical values can stand only once. Inconclusive results are not listed. Activity calls are given as the source filed them. How the source made its calls: active means hit-call score of the fitted dose curve at least 0.9, where 1 is the maximum; inconclusive means response in the unintended direction; inactive means score below 0.9.

The compounds below were run against mouse Peroxisome Proliferator-activated Receptor gamma (PPARg), Pparg (gene 19016) (UniProt P37238) (assay: ATG_mPPARg_XSP2: Attagene TRANS-FACTORIAL Multi-Species (XSP2) HepG2 Assay for mouse Peroxisome Proliferator-activated Receptor gamma (PPARg) (AID 2283830);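 further: hits are gains in reporter mRNA above DMSO so AC50 marks activation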).
Sequence of mouse Peroxisome Proliferator-activated Receptor gamma (PPARg), Pparg (gene 19016) (P37238 whole entry, looked up): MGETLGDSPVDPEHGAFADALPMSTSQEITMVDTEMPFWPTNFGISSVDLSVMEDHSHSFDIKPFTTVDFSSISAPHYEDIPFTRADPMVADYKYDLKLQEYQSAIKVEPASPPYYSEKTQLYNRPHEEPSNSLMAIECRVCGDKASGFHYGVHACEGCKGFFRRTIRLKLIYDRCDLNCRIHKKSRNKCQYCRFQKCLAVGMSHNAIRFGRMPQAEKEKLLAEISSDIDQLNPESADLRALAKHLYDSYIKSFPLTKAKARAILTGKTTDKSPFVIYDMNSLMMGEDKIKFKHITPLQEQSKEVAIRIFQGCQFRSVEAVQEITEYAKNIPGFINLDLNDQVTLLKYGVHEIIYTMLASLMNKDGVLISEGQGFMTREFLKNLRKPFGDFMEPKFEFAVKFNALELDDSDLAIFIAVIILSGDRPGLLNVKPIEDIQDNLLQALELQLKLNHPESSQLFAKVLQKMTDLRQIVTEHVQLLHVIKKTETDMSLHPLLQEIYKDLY
Procedure: ATG_XSP2_multi-species_TRANS is a cell-based, multiplexed assay created by modifying the existing Attagene TRANS-FACTORIAL system to include a panel of nuclear receptors from some or all the following species: human (Homo sapiens), mouse (Mus musculus), frog (Xenopus laevis), zebrafish (Danio rerio), chicken (Gallus gallus), and turtle (Chrysemys picta). The […] format uses HepG2, a human liver cell line, with measurements taken at 24 hours after chemical dosing in a 24-well plate. Xsp2 included 3 nM 6-alpha-fluorotestosterone and 1.5 nM norgestrel to stimulate the androgen receptor.ATG_mPPARg_XSP2 is one of 29 assay components measured or calculated from the ATG_XSP2_multi-species_TRANS assay. It is designed to make measurements of mRNA induction, a form of inducible reporter, as detected with fluorescence intensity signals by Reverse transcription polymerase chain reaction (RT-PCR) and Capillary electrophoresis technology.The assay endpoint ATG_mPPARg_XSP2 was analyzed in the positive analysis fitting direction relative to DMSO as the negative control and baseline of activity. Using a type of inducible reporter, measures of mRNA for gain-of-signal activity can be used to understand the reporter gene at the transcription factor-level as they relate to the gene PPARg. Furthermore, this assay endpoint can be referred to as a primary readout, because this assay has produced multiple assay endpoints where this one serves a reporter gene function. To generalize the intended target to other relatable targets, this assay endpoint is annotated to the nuclear receptor intended target family, where the subfamily is non-steroidal.
Human liver HepG2 cells are transiently transfected with multiple reporter transcription units (MRTUs) in 6-well plates using FuGene 6 reagent (Roche; 3 ml FuGene/1 mg DNA). The MRTU constructs are regulated by a cis-regulating element (promoter). […] A major difference between the CIS and TRANS system is that in CIS activities of endogenous TFs are measured, whereas the TRANS assay evaluates changes in activities of exogenous, chimeric NR-Gal4 proteins. […] At the end of 24 hour incubation, total RNA was isolated using TriZol reagent (Invitrogen). The isolated RNA is then reverse-transcribed using oligo(dT) primer and Mo-MLV reverse transcriptase (Invitrogen) with DNAse I (Ambion) treatment for 30 min. The one-tenth of the produced cDNA was amplified by PCR using Taq DNA polymerase (Invitrogen) and two reporter sequence-specific primers. The PCR products were fluorescently labeled by primer extension with 6-arboxyfluorescein (6-FAM) 5'-labeled reporter sequence-specific primer (2 min at 95 C, 20 s at 68 C and 10 min at 72 C) and these products were digested with 5U of HpaI (New England Biolabs) for 2h at 37 C. The fragments were purified using Qiaquick PCR columns (Qiagen), analyzed on an ABI 3130xL genetic analyzer (Applied Biosystems) with peak positions identified by using a set of X-rhodamine (ROX)-labeled MapMarker1000 molecular weight standards (BioVentures). The raw capillary electrophoresis data was processed using Attagraph software (Attagene).
With `Oc1ccccc1Cc1ccccc1O` the AC50 was 58.3 µM (active) and 34.4 µM (active). In the case of `CC(C)(C)NC(=O)[C@H]1CC[C@H]2[C@@H]3CC[C@H]4NC(=O)C=C[C@]4(C)[C@H]3CC[C@]12C`, the outcome is reported as “inactive”. For `O=C(O)/C=C/c1ccccc1`, the outcome was “inactive”. With `C=C1C[C@H]2[C@@H]3C=C(C)C4=CC(=O)CC[C@]4(C)[C@H]3CC[C@]2(C)[C@@]1(OC(C)=O)C(C)=O` the outcome was “inactive”. For `N#Cc1ccc(C2CCCc3cncn32)cc1` (stereo not given), the outcome was “inactive”. `CCCCCCCCCCCCc1ccc(O)cc1` was tested, and the outcome was “inactive”. For `COc1ccc(-c2coc3cc(O)cc(O)c3c2=O)cc1`, the outcome was “inactive”. `Oc1ccc(-c2ccccc2)c(Cl)c1` was tested, and the AC50 was 33.4 µM (active). For `COc1ccc(C(=O)c2ccccc2)c(O)c1`, the AC50 was 78.9 µM (active) and 63.2 µM (active). With `CC(CCC(=O)O)(c1ccc(O)cc1)c1ccc(O)cc1` the outcome was “inactive”.
